Source: PubChem BioAssay
Sampled rows, rich in hits. Any-hit rate of the full collection: about 13%.
WT yeast gro inh: growth inhibition of WT strain, primary screen, mitochondrial fusion inhibitor project, WT and mutant strains, chemical genetic | mitochondrial fusion phenotypic screen | inhibition, % at 10 µM | 190,000 tested, 2.1% active; in the data active = inhibition above about 58%; tested in S. cerevisiae
CHOP inh: inhibitors of CHOP promoter induction, primary screen, cell-based, unfolded protein response, luciferase reporter | CHO-K1 CHOP-promoter luciferase, tunicamycin-induced, 15-18 h | inhibition, % at 10 µM | 220,000 tested, 3.8% active | AID 2732, 2010;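 active = compounds that reduced the stress-induced luciferase reporter signal by more than about 70% of percent inhibition, limit read from the data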;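 note: 0% = tunicamycin plus vehicle and 100% = wells without tunicamycin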
L major viab: Leishmania major promastigote growth inhibition, primary screen. 200,000 tested, 9% active. inhibition, % at 10 µM. AID 1063, 2008. Leishmania major promastigotes, resazurin fluorescence viability; in the data active = inhibition above about 50%;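 note: promastigotes grown with compound for 44 hours at 28 °C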
RAM network inh: inhibitors of the yeast RAM network, primary screen, dse1pr::URA3 reporter, 5-FOA selection; S. cerevisiae dse1pr::URA3 reporter, 5-FOA growth OD615, 2 d; analog-sensitive cbk1-as2 kinase mutant strain; inhibition, % at 50 µM; AID 868, 2007; 190,000 tested, 1.8% active;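 active = inhibition above a set limit, 3 SD over mean compound inhibition, cut at about 8.4% in these data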;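 note: 0% = DMSO-only wells with no growth and 100% = 10 µM 1-NA-PP1 full growth; inhibition rescues growth on 5-FOA so higher OD means more RAM inhibition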
Numbers without * were called inactive.

`CCOc1ccc(-c2csc(NNC3=NCCCCC3)n2)cc1` gave WT yeast gro inh 30.9, CHOP inh 75.0*, L major viab 17.4 and RAM network inh 0.0.
`Cc1csc2c(N3CCN(C(=S)Nc4ccc(F)cc4F)CC3)ncnc12` gave CHOP inh 39.4.
Screening COCCNCCCCOc1c(Cl)cc(C)cc1Br returned WT yeast gro inh 13.1, CHOP inh 4.8, L major viab 97.7* and RAM network inh -0.4.
Cc1nc(SC(C(N)=O)c2ccccc2)c(C#N)c(C)c1C (configuration not stated) was read as CHOP inh -1.9.
Screening Cc1ccccc1NC(=O)/C(=C/c1ccccc1)c1ccccc1 returned WT yeast gro inh 54.4, CHOP inh 53.9, L major viab 44.5 and RAM network inh 4.8.
`CCN1CCN(C(=S)NCCc2ccccc2)CC1` gave WT yeast gro inh 3.7, CHOP inh -11.9, L major viab 86.2* and RAM network inh 0.9.
For CN1CCCC(C#CC(O)(c2ccccc2)c2ccccc2)C1 (configuration not stated) the results were WT yeast gro inh -19.3, CHOP inh 47.7, L major viab 78.3* and RAM network inh 0.4.
Screening c1ccc(COc2ccc(OCCCn3cncn3)cc2)cc1 returned WT yeast gro inh 3.9, CHOP inh -3.2, L major viab -6.4 and RAM network inh -0.9.
CC(=O)NC(Cc1ccccc1)C(=O)OCC(=O)c1ccc(F)cc1 (configuration not stated) was read as WT yeast gro inh -2.3, CHOP inh -21.3, L major viab -5.9 and RAM network inh 4.5.
C=CCn1c(SC(C)C(N)=O)nc2sc(CC)cc2c1=O (configuration not stated) was read as WT yeast gro inh -5.3, CHOP inh -10.4, L major viab 18.2 and RAM network inh 0.4.
`Cc1ccc(N(CC(=O)NCCSCc2ccco2)S(=O)(=O)c2ccc(C)cc2)cc1` gave WT yeast gro inh 23.9, CHOP inh 65.2, L major viab 10.9 and RAM network inh 3.8.
CC1CC(C)CN(Cc2nc(N)nc(Nc3ccc4ccccc4c3)n2)C1 (configuration not stated) was read as WT yeast gro inh 12.0, CHOP inh 68.9, L major viab 94.8* and RAM network inh 0.1.
`COc1ccc(-c2nn(-c3ccccc3)cc2/C=N/NC(=S)NC(C)C)cc1OC` gave WT yeast gro inh 26.5, CHOP inh 10.1, L major viab 61.3* and RAM network inh 6.6.
Cc1cccc(-n2ncc3c(NCc4cccnc4)ncnc32)c1 was read as WT yeast gro inh 8.6 and CHOP inh -20.4.
For O=C(c1cc2sccc2n1Cc1ccccc1)N1CCc2ccccc21 the results were WT yeast gro inh -34.1, CHOP inh 21.3, L major viab 10.3 and RAM network inh 4.5.
O=C(Nc1ccccc1)c1cc2c(=O)c3ccccc3oc2nc1C(F)(F)F was read as WT yeast gro inh 23.5, CHOP inh 46.5, L major viab -1.0 and RAM network inh 1.8.
For CN1CCCN(Cc2nc(-c3ccc(Cl)cc3)no2)CC1 the results were WT yeast gro inh 14.0, CHOP inh 14.5, L major viab 92.7* and RAM network inh 1.6.
`N#CCC(=O)Nc1ccc(C(=O)OCC(=O)Nc2ccccc2Sc2ccccc2)cc1` gave WT yeast gro inh 5.7, CHOP inh 48.3, L major viab 12.8 and RAM network inh 8.4*.
Cc1ccc(Nc2cc(C)nn2-c2nc(C)cc(=O)[nH]2)cc1 was read as WT yeast gro inh 16.5, L major viab 100.5* and RAM network inh 1.6.
`CCOC(=O)N1CCN(C(=O)c2cn(C)c3ccc(S(=O)(=O)N4CCC(C)CC4)cc3c2=O)CC1` gave WT yeast gro inh -7.5, CHOP inh -27.6, L major viab -5.9 and RAM network inh -0.4.
COc1c(F)c(F)c(C(=O)Nc2ccc(N3CCN(Cc4ccccc4)CC3)cc2)c(F)c1F was read as WT yeast gro inh 25.5, CHOP inh 87.5*, L major viab 51.7* and RAM network inh 0.0.
Screening CCOC(=O)c1ccc(OS(=O)(=O)c2ccccc2)c(OC)c1 returned WT yeast gro inh 18.3, CHOP inh 2.7, L major viab 92.4* and RAM network inh 1.3.
Screening OCCC1CN(Cc2cn[nH]c2C2CCCCC2)CCN1C1CCCCC1 (configuration not stated) returned WT yeast gro inh 15.1, CHOP inh -7.6, L major viab -0.5 and RAM network inh 1.8.
For O=C(/C=C/c1ccco1)Nc1ccccc1N1CCCCC1 the results were WT yeast gro inh 70.0*, CHOP inh 38.5, L major viab 17.6 and RAM network inh -0.5.
`O=C(Nc1ccon1)c1ccc(OC2CCCC2)cc1` gave WT yeast gro inh 24.0, CHOP inh 77.9*, L major viab 5.0 and RAM network inh 0.4.
For Cn1c(=O)c2c(nc(NN=C3CCCC3)n2C)n(C)c1=O the results were CHOP inh -4.3.
Screening CCOC(=O)c1c(NC(=O)C2C3CCC(O3)C2C(=O)O)sc(C)c1-c1ccc(C)cc1 (configuration not stated) returned WT yeast gro inh 8.9, CHOP inh 32.2, L major viab -8.8 and RAM network inh 5.5.
Screening CCCCNC(=S)N1CCN(C(c2ccccc2)c2ccccc2)CC1 returned WT yeast gro inh 65.9*, CHOP inh 33.0, L major viab 28.2 and RAM network inh 0.0.
CC1(C)CC(=O)C(C(=O)/C=C/NCCc2ccccc2)C(=O)C1 was read as WT yeast gro inh -1.4, CHOP inh 38.5, L major viab -3.1 and RAM network inh 0.0.
Screening CCCCc1c(C)nc2ccc(Br)cc2c1SCCC#N returned WT yeast gro inh 60.4*, CHOP inh 54.0, L major viab 9.2 and RAM network inh 0.1.
CN1CCN(C(=S)c2cn(Cc3ccc(Br)cc3)c3ccccc23)CC1 was read as WT yeast gro inh 78.7*, CHOP inh 18.7, L major viab 52.5* and RAM network inh -1.1.
For CC(=O)C1=C(C)NC(=O)CC1c1ccc(F)cc1 (configuration not stated) the results were WT yeast gro inh -7.3, CHOP inh 4.0, L major viab -5.5 and RAM network inh -0.1.
`CCCCNC(=S)N(C)/N=C/c1c(F)c(F)c(F)c(F)c1F` gave WT yeast gro inh 59.8*, CHOP inh 21.9, L major viab -2.3 and RAM network inh 6.0.
For CC(=O)Nc1cccc(NC(=O)CSc2ncc(-c3ccc(Cl)cc3)n2Cc2ccco2)c1 the results were WT yeast gro inh 35.5, CHOP inh 88.2*, L major viab 38.5 and RAM network inh 2.6.
Screening COC(=O)c1c(C)oc2ccc(N(C(=O)Oc3ccccc3)S(=O)(=O)c3ccc(Cl)c([N+](=O)[O-])c3)cc12 returned WT yeast gro inh -4.3, CHOP inh 82.8*, L major viab -0.9 and RAM network inh 4.6.
Screening O=c1[nH]ncc(N/N=C\c2cccs2)c1Cl returned WT yeast gro inh -3.8, CHOP inh -4.5, L major viab -4.1 and RAM network inh 0.8.
`COC(=O)c1ccc(NC(=O)CN(Cc2ccc(Cl)cc2)S(C)(=O)=O)cc1` gave WT yeast gro inh 6.4, CHOP inh 23.2, L major viab 100.2* and RAM network inh 0.5.
Screening O=C(NCCN1C(=O)S/C(=C\c2cccnc2)C1=O)C1=NN(c2ccccc2)C(=O)CC1 returned WT yeast gro inh -7.1, CHOP inh 2.0, L major viab 6.2 and RAM network inh -0.1.
`COc1ccc(-c2nnc(SCC(=O)Nc3cccc(Cl)c3)o2)cc1` gave WT yeast gro inh 4.8, CHOP inh 88.6*, L major viab -4.4 and RAM network inh 3.8.
Screening C=CCNc1nc(Cl)nc(Nc2ccc([N+](=O)[O-])cc2)n1 returned WT yeast gro inh 3.0, CHOP inh -1.3, L major viab -1.4 and RAM network inh 3.5.
